According to PubChem BioAssay (Tox21):
Several values for one entry are separate records, joined by “and”; a condition that tells them apart may be missing. Equal entries are not always repeated. Records with an inconclusive call do not appear. Where a structure was tested more than once in an assay, its records may differ in their call. Activity calls are given as the source filed them. Unless noted, calls come from the whole dose curve; as a rule, active = well fitted curve in the direction sought with a large enough effect in the repeat runs; inconclusive = weak or mixed curves; inactive = no such curve, though single readings can be large; an effect the other way counts as inactive or inconclusive.

How the values were obtained:
[1] = qHTS assay to identify small molecule agonists of the RXR signaling pathway - cell viability counter screen (AID 1159529);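 note: HEK 293T cells carrying an RXR-alpha UAS beta-lactamase reporter; series mostly up to about 77 µM; nearly all actives have a fitted effect of over 50% in size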
Outline: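 In this parallel viability measure, GeneBLAzer RXR-alpha HEK 293T cells (2% charcoal-stripped FBS) were given a 5 hr preincubation, treated with compounds 16 hr at 37 C, and read by CellTiter-Glo luminescence.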

[2] = qHTS assay to identify small molecule antagonists of the retinoid acid receptor (RAR) signaling pathway - cell viability counter screen (AID 1159551); note: nearly all actives have a fitted effect of over 35% in size
Outline: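 In this counter screen, the RARE-luciferase line C3RL4 was exposed for 6 h at 37 C and 5% CO2 to compounds with retinol at 1 uM final. Cellular ATP, read by luminescence, served as the viability measure.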

[3] = qHTS assay to identify small molecule antagonists of the retinoic acid receptor (RAR) signaling pathway (AID 1159552; note: nearly all actives have a fitted effect of over 50% in size; note: potency is the fitted concentration of half-maximal effect)
Outline: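 C3RL4 RARE-luc cells, overnight plating; retinol 1 uM final added right after compound; 6 hr 37 C; luciferase read at 30 min RT.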

[4] = qHTS assay to identify small molecule agonists of the retinoic acid receptor (RAR) signaling pathway (AID 1159553); note: potency is the fitted concentration of half-maximal effect
Outline: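 In this cell-based screen, 1,000 C3RL4 cells per well were cultured overnight, dosed with test chemicals in DMSO for 6 hr, and assessed for RARE luciferase luminescence.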

[5] = qHTS assay to identify small molecule antagonists of the estrogen related receptor (ERR) signaling pathway from Tox21 library - cell viability counter screen (AID 1224834); note: nearly all actives have a fitted effect of over 30% in size
Outline: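 Counter screen run in ERR cells (2,000 cells/well): cells pre-incubated 6 h, then treated with compounds for 17.5 h at 37 C. Fluorescence was read 30 min after CellTiter-Fluor addition.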

[6] = qHTS assay to identify small molecule agonists of the constitutive androstane receptor (CAR) signaling pathway - cell viability counter screen (AID 1224836); note: series mostly up to about 92 µM; nearly all actives have a fitted effect of over 45% in size
Outline: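 Using CellTiter-Fluor, viability of HepG2 cells harbouring hCAR and CYP2B6-2.2kb was measured following 23 h incubation with a 15-concentration compound series plus PK11195 (0.75 uM final).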

[7] = biological target: Nuclear receptor subfamily 1 group I member 3 (Homo sapiens) (UniProt Q14994); assay: qHTS assay to identify small molecule antagonists of the constitutive androstane receptor (CAR) signaling pathway (AID 1224838); note: nearly all actives have a fitted effect of over 40% in size
Sequence of Nuclear receptor subfamily 1 group I member 3 (Homo sapiens) (Q14994 whole entry, looked up): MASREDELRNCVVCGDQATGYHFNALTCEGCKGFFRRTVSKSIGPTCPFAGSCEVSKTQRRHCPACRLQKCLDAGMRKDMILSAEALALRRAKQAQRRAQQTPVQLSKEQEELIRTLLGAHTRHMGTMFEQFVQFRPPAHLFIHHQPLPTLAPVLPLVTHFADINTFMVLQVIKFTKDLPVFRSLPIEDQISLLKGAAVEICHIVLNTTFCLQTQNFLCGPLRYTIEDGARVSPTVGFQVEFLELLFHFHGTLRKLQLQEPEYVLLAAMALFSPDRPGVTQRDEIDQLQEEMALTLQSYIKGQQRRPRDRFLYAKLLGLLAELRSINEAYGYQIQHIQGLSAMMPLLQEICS
Outline: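 Inhibition of CITCO-driven (50 nM final) CYP2B6 reporter expression is measured in HepG2 cells stably carrying hCAR. Fifteen compound concentrations are applied for 24 h at 37 C, followed by luciferase luminescence.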

[8] = biological target: Nuclear receptor subfamily 1 group I member 3 (Homo sapiens) (UniProt Q14994); assay: qHTS assay to identify small molecule agonists of the constitutive androstane receptor (CAR) signaling pathway (AID 1224839); note: nearly all actives have a fitted effect of over 15% in size; note: potency is the fitted concentration of half-maximal effect
Outline: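 Double-stable HepG2 cells (hCAR, CYP2B6-2.2kb) seeded 4 h before compound addition. Exposure 24 h with 0.75 uM PK11195 final. Luciferase detected by ONE-Glo.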

[9] = qHTS assay to identify small molecule agonists of the hypoxia (HIF-1) signaling pathway - cell viability counter screen (AID 1224844; calls by dose curve; note: nearly all actives have a fitted effect of over 50% in size)
Outline: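 In this counter screen, HRE-bla ME-180 cell viability after 17 hrs of compound exposure at 37C was read by CellTiter-Glo luminescence, multiplexed with the beta-lactamase reporter measurement.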

[10] = qHTS assay to identify small molecule antagonists of the constitutive androstane receptor (CAR) signaling pathway - cell viability counter screen (AID 1224837); note: series mostly up to about 92 µM; nearly all actives have a fitted effect of over 45% in size
Outline: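 CITCO at 50 nM final was added alongside compounds (15 concentrations) to double-stable hCAR/CYP2B6-2.2kb HepG2 cells. Following 23 hr at 37 C, cell viability was quantified by CellTiter-Fluor fluorescence intensity.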

[11] = qHTS assay to identify small molecule antagonists of the estrogen related receptor signaling pathway with the pleiotropic PPARgamma coactivator (PGC) from Tox21 10K library - cell viability counter screen (AID 1224840; active = well fitted cell-killing curve with a large enough effect in the repeat runs, not every such curve was filed as active; note: nearly all actives have a fitted effect of over 40% in size)
Outline: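 Readout: fluorescence intensity from CellTiter-Fluor after 30 min at 37 C/5% CO2. Preceded by 17.5 h treatment of PGC/ERR cells with DMSO-dissolved compounds, added 6 h post-seeding.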

[12] = qHTS assay to identify small molecule antagonists of the estrogen related receptor signaling pathway with the pleiotropic PPARgamma coactivator (PGC) from Tox21 10K library (AID 1224841; call rule not given here; note: series mostly up to about 92 µM; actives are mostly falling curves and most rising ones were filed inactive; nearly all actives have a fitted effect of over 50% in size)
Outline: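 One-Glo luminescence, measured after half an hour at room temperature, quantified reporter output of PGC/ERR cells. These had been plated at 2,000 per well, incubated 6 h, dosed with compounds in DMSO, then kept 18 h at 37 C.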

[13] = qHTS assay to identify small molecule agonists of the estrogen related receptor signaling pathway with the pleiotropic PPARgamma coactivator (PGC) from Tox21 10K library (AID 1224842); note: nearly all actives have a fitted effect of over 15% in size
Outline: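 PGC/ERR reporter cells (NTP line) were seeded 2,000 per well, rested 6 h at 37 C/5% CO2, then pin-dosed with compounds in DMSO for 18 h at 37 C; luciferase read by One-Glo luminescence after 30 min at room temperature.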

[14] = biological target: Thyrotropin receptor (Homo sapiens) (UniProt P16473); assay: qHTS assay to identify small molecule agonists of the thyroid stimulating hormone receptor (TSHR) signaling pathway (AID 1224843; calls by dose curve; note: nearly all actives have a fitted effect of over 45% in size; note: potency is the fitted concentration of half-maximal effect)
Sequence of Thyrotropin receptor (Homo sapiens) (P16473 whole entry, looked up): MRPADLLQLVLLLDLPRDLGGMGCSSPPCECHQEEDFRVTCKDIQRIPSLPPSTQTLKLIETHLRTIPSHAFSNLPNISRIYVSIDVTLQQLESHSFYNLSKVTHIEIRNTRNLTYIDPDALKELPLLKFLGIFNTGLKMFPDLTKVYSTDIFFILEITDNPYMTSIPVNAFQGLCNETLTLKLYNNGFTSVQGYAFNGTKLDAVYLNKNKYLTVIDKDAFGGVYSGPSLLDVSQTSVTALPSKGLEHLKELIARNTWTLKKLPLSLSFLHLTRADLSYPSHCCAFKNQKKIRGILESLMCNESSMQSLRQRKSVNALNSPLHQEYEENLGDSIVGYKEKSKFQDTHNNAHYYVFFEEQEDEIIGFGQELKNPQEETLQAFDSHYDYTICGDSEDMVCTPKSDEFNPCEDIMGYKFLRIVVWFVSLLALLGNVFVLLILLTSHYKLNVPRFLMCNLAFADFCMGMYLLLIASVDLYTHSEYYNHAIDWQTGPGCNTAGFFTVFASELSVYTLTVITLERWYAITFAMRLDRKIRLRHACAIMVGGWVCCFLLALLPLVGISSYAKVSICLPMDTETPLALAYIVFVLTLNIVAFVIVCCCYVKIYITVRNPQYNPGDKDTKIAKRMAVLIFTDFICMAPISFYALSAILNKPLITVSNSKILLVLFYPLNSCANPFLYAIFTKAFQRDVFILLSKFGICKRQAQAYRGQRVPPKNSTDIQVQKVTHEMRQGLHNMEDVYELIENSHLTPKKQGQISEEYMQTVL
Outline: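 Using 15 concentrations per compound in triplicate, cAMP production was monitored in TSHR-HEK293 cells after 30 min compound incubation at RT; HTRF reagents followed, with fluorescence intensity recorded after 1 h.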

[15] = biological target: Luciferin 4-monooxygenase (Photinus pyralis) (UniProt P08659); assay: qHTS assay to identify small molecule inhibitors of firefly luciferase (AID 1224835); note: nearly all actives have a fitted effect of over 25% in size; note: potency is the fitted concentration of half-maximal effect
Sequence of Luciferin 4-monooxygenase (Photinus pyralis) (P08659 whole entry, looked up): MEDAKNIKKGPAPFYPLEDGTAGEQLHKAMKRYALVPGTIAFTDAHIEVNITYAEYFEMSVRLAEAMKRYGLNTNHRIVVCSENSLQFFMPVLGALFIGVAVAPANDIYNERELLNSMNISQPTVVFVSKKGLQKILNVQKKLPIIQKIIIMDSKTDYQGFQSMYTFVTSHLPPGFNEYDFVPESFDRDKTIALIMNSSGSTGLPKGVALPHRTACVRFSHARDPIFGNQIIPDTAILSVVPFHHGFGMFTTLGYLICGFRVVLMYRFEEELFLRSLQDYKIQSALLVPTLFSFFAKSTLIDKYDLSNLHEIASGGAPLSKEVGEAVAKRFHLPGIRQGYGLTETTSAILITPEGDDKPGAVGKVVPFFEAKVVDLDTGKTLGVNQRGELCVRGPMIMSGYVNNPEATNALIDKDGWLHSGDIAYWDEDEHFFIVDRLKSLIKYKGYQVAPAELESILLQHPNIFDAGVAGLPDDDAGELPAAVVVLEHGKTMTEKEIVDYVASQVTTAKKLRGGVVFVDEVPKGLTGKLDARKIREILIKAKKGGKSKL
Outline: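 Quantitative HTS format; KM concentrations of both substrates. Purified P. pyralis FLuc activity quantified from luminescence images.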

Measured: Potency

CCNP(=S)(OC)O/C(C)=C/C(=O)OC(C)C (configuration not stated)
active: [8] 27.3 µM
inactive: [1] | [2] | [3] | [4] | [5] | [6] | [7] | [9]

S=C=S
not listed: [15]
inactive: all other assays above

O=C(Cl)/C=C/C(=O)Cl
not listed: [7] | [8] | [12] | [14] | [15]
inactive: all other assays above

COc1cccc([C@@]2(O)CCCC[C@@H]2CN(C)C)c1
not listed: [6] | [7] | [8] | [10] | [11]
inactive: all other assays above

CCN[C@@H](C)Cc1cccc(C(F)(F)F)c1
not listed: [8] | [12] | [13] | [15]
inactive: all other assays above

NC(=O)CS(=O)C(c1ccccc1)c1ccccc1 (configuration not stated)
not listed: [15]
inactive: all other assays above

COc1ccc(CN2CCNCC2)c(OC)c1OC
not listed: [8] | [14] | [15]
inactive: all other assays above

O=C/C=C/c1ccco1
not listed: [8] | [10] | [12] | [13] | [14] | [15]
inactive: all other assays above

NCCOS(=O)(=O)O
not listed: [7] | [8] | [12] | [13] | [15]
inactive: all other assays above

Cc1ccc2cc(C)ccc2c1
not listed: [8] | [14] | [15]
inactive: all other assays above

CCN(CC)CCOC(=O)C(O)(c1ccccc1)c1ccccc1
not listed: [8] | [11] | [15]
inactive: all other assays above

N[C@@H](Cc1ccc(Oc2cc(I)c(O)c(I)c2)c(I)c1)C(=O)O
not listed: [12] | [13] | [14] | [15]
inactive: all other assays above

CC(C)(C)C(=O)C(Cl)Cl
not listed: [6] | [8] | [12] | [13] | [15]
inactive: all other assays above

C[C@H](N)C(=O)c1ccccc1
not listed: [8] | [12] | [13] | [15]
inactive: all other assays above

O=C1CC(=O)NC(=O)N1
not listed: [12] | [13] | [15]
inactive: all other assays above

C=CCN1CC[C@]23CCCC[C@H]2[C@H]1Cc1ccc(O)cc13
not listed: [15]
inactive: all other assays above

ClC1=C(Cl)C2(Cl)C(CBr)CC1(Cl)C2(Cl)Cl (configuration not stated)
active: [14] 4.33 µM and 10.6 µM
54.5 µM (active) and inactive: [3]
not listed: [7] | [8] | [12] | [13] | [15]
inactive: all other assays above

CCNc1nc(Cl)nc(NC(C)(C)C)n1
not listed: [8] | [11] | [12] | [13] | [14] | [15]
inactive: all other assays above

CC(C)(C1CCC(O)CC1)C1CCC(O)CC1 (configuration not stated)
active: [8] 19.3 µM
not listed: [12] | [13] | [14] | [15]
inactive: all other assays above

Cc1cccc2sc3nncn3c12
not listed: [8] | [10] | [12] | [13] | [15]
inactive: all other assays above

BrCCc1ccccc1
not listed: [5] | [10] | [11]
inactive: all other assays above

CCN[C@@H](C)Cc1ccccc1
not listed: [5] | [7] | [8] | [11] | [15]
inactive: all other assays above

CCCCCCCC(=O)Cl
not listed: [5] | [8] | [12] | [13]
inactive: all other assays above

CCCOc1nn(C(=O)NS(=O)(=O)c2ccccc2C(=O)OC)c(=O)n1C
not listed: [5] | [11] | [12] | [13]
inactive: all other assays above

CCc1ccc(C2CCNCC2)cc1
inactive: [1] | [2] | [3] | [4] | [5] | [10] | [11] | [9]

BrCc1ccc(Br)cc1
not listed: [5] | [12] | [13]
inactive: all other assays above

CC(O)CCl (configuration not stated)
not listed: [5] | [8] | [12] | [13]
inactive: all other assays above

CC(C)(N)Cc1ccc(Cl)cc1
not listed: [5] | [6] | [12] | [13]
inactive: all other assays above

NNCc1ccccc1
active: [4] 2.48 µM | [15] 10.2 µM
not listed: [5] | [8] | [10] | [12] | [13]
inactive: all other assays above

ClCC1CO1 (configuration not stated)
not listed: [5]
inactive: all other assays above

O=P(O)(O)c1ccccc1
not listed: [5] | [6] | [8] | [12] | [13]
inactive: all other assays above

CCSC(=O)Cl
not listed: [5]
inactive: all other assays above

NC(=O)OCCCc1ccccc1
inactive: [1] | [2] | [3] | [4] | [15] | [10] | [14] | [9]

CCN(CCO)CCO
not listed: [5] | [11] | [12] | [13]
inactive: all other assays above

CC1NCCOC1c1ccccc1 (configuration not stated)
not listed: [5]
inactive: all other assays above

C=C(Cl)CSC(=S)N(CC)CC
not listed: [5] | [8] | [12] | [13] | [14]
inactive: all other assays above

CCN(CCO)CCn1c(Cc2ccccc2)nc2c1c(=O)n(C)c(=O)n2C
not listed: [5] | [11]
inactive: all other assays above

O=C(O)CBr
not listed: [5] | [7] | [8]
inactive: all other assays above

CC(C)[C@]12CC(=O)[C@H](C)[C@H]1C2
not listed: [5] | [7] | [8] | [12] | [13] | [15]
inactive: all other assays above

COc1ccccc1OC
not listed: [5] | [6] | [8] | [11]
inactive: all other assays above

CC[C@H](N)c1ccccc1
not listed: [5] | [10] | [12] | [13]
inactive: all other assays above

N=C(N)[Se]
not listed: [5] | [8] | [12] | [13]
inactive: all other assays above

CCN1CCCC1CNC(=O)C(O)(c1ccccc1)c1ccccc1 (configuration not stated)
not listed: [5] | [11] | [12] | [13] | [15]
inactive: all other assays above

COC1=CC(=O)O[C@@H](/C=C/c2ccccc2)C1
active: [4] 24.7 µM
not listed: [5] | [7] | [8] | [10] | [13]
inactive: all other assays above

O=c1[nH]c2ccccc2n1C1CCNCC1
not listed: [5] | [12] | [13]
inactive: all other assays above
